{"source": "PubChem BioAssay (NCI)", "key": {"[1]": {"experiment": "NCI Yeast Anticancer Drug Screen. Data for the rad52 strain (AID 147);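 further: 0% = growth of vehicle-treated control cultures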", "details": "S. cerevisiae rad52 mutant growth inhibition, active compounds read high", "how_it_was_run": "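Inhibition of yeast growth, referenced to vehicle controls, was the measured output for a strain with defective DNA damage repair.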"}, "[2]": {"experiment": "NCI Yeast Anticancer Drug Screen. Data for the wt1 strain (AID 149);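 further: 0% = growth of vehicle-treated wt1 cultures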", "details": "S. cerevisiae wt1 strain (SPY 50644) growth inhibition, active compounds read high", "how_it_was_run": "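The wt1 strain was treated with compounds, and growth was compared with vehicle-treated cultures to give inhibition.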"}, "[3]": {"experiment": "NCI Yeast Anticancer Drug Screen. Data for the rad50EPP+ strain (AID 151);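 further: 0% = growth of vehicle-treated control cultures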", "details": "S. cerevisiae rad50 mutant strain, active compounds read high", "how_it_was_run": "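Genetically defined yeast (rad50EPP+, DNA damage repair alteration) is grown with compound, and inhibition of growth is expressed relative to vehicle-treated controls.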"}, "[4]": {"experiment": "NCI Yeast Anticancer Drug Screen. Data for the rad50 strain (AID 155);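 further: 0% = growth of vehicle-only cultures of the same strain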", "details": "S. cerevisiae rad50 strain growth inhibition, active compounds read high", "how_it_was_run": "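Cells are treated with compound, grown, and their growth is then scored against vehicle-only cultures of the same repair-deficient yeast strain.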"}, "[5]": {"experiment": "NCI Yeast Anticancer Drug Screen. Data for the mec2-1 strain (AID 157)", "details": "S. cerevisiae mec2-1 strain, active compounds read high", "how_it_was_run": "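Each compound was tested on mec2-1 yeast, a strain altered in DNA damage repair or cell cycle control. Growth inhibition is reported relative to vehicle.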"}, "[6]": {"experiment": "NCI Yeast Anticancer Drug Screen. Data for the rad14 strain (AID 159);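 further: 0% = growth of vehicle-treated control cultures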", "details": "S. cerevisiae rad14 strain growth inhibition, active compounds read high", "how_it_was_run": "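Readout: yeast growth inhibition, referenced to vehicle-only cultures. Strain bears a defined alteration in DNA damage repair.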"}, "[7]": {"experiment": "NCI Yeast Anticancer Drug Screen. Data for the sgs1 mgt1 strain (AID 161);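 further: 0% = growth of cultures given vehicle only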", "details": "S. cerevisiae sgs1 mgt1 strain, active compounds read high", "how_it_was_run": "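Read-out: growth inhibition vs vehicle controls. Cells: mutant yeast strain deficient in DNA damage repair.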"}, "[8]": {"experiment": "NCI Yeast Anticancer Drug Screen. Data for the cln2 rad14 strain (AID 165);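 further: 0% = growth equal to vehicle treated cultures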", "details": "S. cerevisiae cln2 rad14 strain, active compounds read high", "how_it_was_run": "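Test compounds were added to cln2 rad14 yeast cultures; inhibition of growth was then determined by comparison with vehicle treatment.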"}, "[9]": {"experiment": "NCI Yeast Anticancer Drug Screen. Data for the bub3 strain (AID 167)", "details": "S. cerevisiae bub3 mutant strain, active compounds read high", "how_it_was_run": "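Part of a panel of yeast mutants defective in DNA damage repair or cell cycle regulation. Each strain is grown with compound, and inhibition is calculated relative to solvent-treated cultures.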"}, "[10]": {"experiment": "NCI Yeast Anticancer Drug Screen. Data for the wt2 strain (AID 169);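 further: 0% = growth of vehicle-treated yeast cultures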", "details": "S. cerevisiae wt2 strain growth inhibition, active compounds read high", "how_it_was_run": "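The panel's yeast strains carry defined changes in DNA repair or cell cycle genes. Each strain is grown with compound, and growth loss is scored relative to vehicle.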"}, "[11]": {"experiment": "NCI Yeast Anticancer Drug Screen. Data for the mlh1 strain (AID 171);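 further: 0% = growth of vehicle-treated control cultures of the same strain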", "details": "S. cerevisiae mlh1 strain growth inhibition, active compounds read high", "how_it_was_run": "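Inhibition values reflect reduced yeast growth in the presence of compound, referenced to vehicle controls, using a strain chosen for its alteration in DNA repair or cell cycle control.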"}, "[12]": {"experiment": "NCI Yeast Anticancer Drug Screen. Data for the sgs1 strain (AID 173);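 further: 0% = growth of vehicle-only control cultures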", "details": "S. cerevisiae sgs1 mutant, active compounds read high", "how_it_was_run": "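Vehicle-treated cultures served as reference for growth inhibition of a yeast strain altered in DNA damage repair or cell cycle control after compound exposure.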"}, "[13]": {"experiment": "NCI Yeast Anticancer Drug Screen. Data for the mlh1 rad18 strain (AID 175)", "details": "S. cerevisiae mlh1 rad18 strain growth inhibition, active compounds read high", "how_it_was_run": "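Inhibition values reflect reduced growth of mutant yeast versus vehicle-treated controls following compound exposure; the mutations affect DNA damage repair.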"}, "[14]": {"experiment": "NCI Yeast Anticancer Drug Screen. Data for the rad18 strain (AID 177)", "details": "S. cerevisiae rad18 mutant growth inhibition, active compounds read high", "how_it_was_run": "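Steps: expose repair-mutant yeast to compound; measure growth; express as inhibition relative to vehicle control.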"}, "[15]": {"details": "at 5.0 µM (retest, dose inferred, filed as 0.5)"}, "[16]": {"details": "at 50.0 µM (retest, dose inferred, filed as 5.0)"}}, "note": "About 79,000 compounds went through this panel and 15% of them were active in at least one assay; those are over-represented in the sample as a whole. Values without a mark were called inactive. Active and inactive are the calls of the source. No stated cut-off is given here; in the data, active means growth inhibition above about 70%; inactive means the rest."}
{"smiles": "COc1cc(/C=C/c2sc3ccccc3[n+]2C)ccc1N(C)C", "values": [{"measurement": "growth inhibition", "setting": "[1]; at 1.2 µM", "value": 1, "unit": "%"}, {"measurement": "growth inhibition", "setting": "[1]; at 3.7 µM", "value": -2, "unit": "%"}, {"measurement": "growth inhibition", "setting": "[1]; at 11.0 µM", "value": 0, "unit": "%"}, {"measurement": "growth inhibition", "setting": "[1]; at 33.0 µM", "value": 67, "unit": "%"}, {"measurement": "growth inhibition", "setting": "[1]; at 100.0 µM", "value": "93% (active)"}, {"measurement": "growth inhibition", "setting": "[2]; at 1.2 µM", "value": 0, "unit": "%"}, {"measurement": "growth inhibition", "setting": "[2]; at 3.7 µM", "value": -1, "unit": "%"}, {"measurement": "growth inhibition", "setting": "[2]; at 11.0 µM", "value": -1, "unit": "%"}, {"measurement": "growth inhibition", "setting": "[2]; at 33.0 µM", "value": 30, "unit": "%"}, {"measurement": "growth inhibition", "setting": "[2]; at 100.0 µM", "value": "97% (active)"}, {"measurement": "growth inhibition", "setting": "[3]; at 1.2 µM", "value": -1, "unit": "%"}, {"measurement": "growth inhibition", "setting": "[3]; at 3.7 µM", "value": 4, "unit": "%"}, {"measurement": "growth inhibition", "setting": "[3]; at 11.0 µM", "value": 11, "unit": "%"}, {"measurement": "growth inhibition", "setting": "[3]; at 33.0 µM", "value": 31, "unit": "%"}, {"measurement": "growth inhibition", "setting": "[3]; at 100.0 µM", "value": "87% (active)"}, {"measurement": "growth inhibition", "setting": "[4]; at 1.2 µM", "value": -4, "unit": "%"}, {"measurement": "growth inhibition", "setting": "[4]; at 3.7 µM", "value": 6, "unit": "%"}, {"measurement": "growth inhibition", "setting": "[4]; [15]", "value": 3, "unit": "%"}, {"measurement": "growth inhibition", "setting": "[4]; at 11.0 µM", "value": -18, "unit": "%"}, {"measurement": "growth inhibition", "setting": "[4]; at 33.0 µM", "value": 65, "unit": "%"}, {"measurement": "growth inhibition", "setting": "[4]; [16]", "value": 4, "unit": "%"}, {"measurement": "growth inhibition", "setting": "[4]; at 50.0 µM", "value": 67.8, "unit": "%"}, {"measurement": "growth inhibition", "setting": "[4]; at 100.0 µM", "value": "96% (active)"}, {"measurement": "growth inhibition", "setting": "[5]; at 1.2 µM", "value": 0, "unit": "%"}, {"measurement": "growth inhibition", "setting": "[5]; at 3.7 µM", "value": 0, "unit": "%"}, {"measurement": "growth inhibition", "setting": "[5]; [15]", "value": 3, "unit": "%"}, {"measurement": "growth inhibition", "setting": "[5]; at 11.0 µM", "value": 2, "unit": "%"}, {"measurement": "growth inhibition", "setting": "[5]; at 33.0 µM", "value": 69, "unit": "%"}, {"measurement": "growth inhibition", "setting": "[5]; [16]", "value": 0, "unit": "%"}, {"measurement": "growth inhibition", "setting": "[5]; at 50.0 µM", "value": 61.1, "unit": "%"}, {"measurement": "growth inhibition", "setting": "[5]; at 100.0 µM", "value": "98% (active)"}, {"measurement": "growth inhibition", "setting": "[6]; at 1.2 µM", "value": -4, "unit": "%"}, {"measurement": "growth inhibition", "setting": "[6]; at 3.7 µM", "value": -7, "unit": "%"}, {"measurement": "growth inhibition", "setting": "[6]; at 11.0 µM", "value": -2, "unit": "%"}, {"measurement": "growth inhibition", "setting": "[6]; at 33.0 µM", "value": "88% (active)"}, {"measurement": "growth inhibition", "setting": "[6]; at 100.0 µM", "value": "99% (active)"}, {"measurement": "growth inhibition", "setting": "[7]; [15]", "value": 2, "unit": "%"}, {"measurement": "growth inhibition", "setting": "[7]; [16]", "value": 7, "unit": "%"}, {"measurement": "growth inhibition", "setting": "[7]; at 50.0 µM", "value": "93.5% (active)"}, {"measurement": "growth inhibition", "setting": "[8]; [15]", "value": -2, "unit": "%"}, {"measurement": "growth inhibition", "setting": "[8]; [16]", "value": -1, "unit": "%"}, {"measurement": "growth inhibition", "setting": "[8]; at 50.0 µM", "value": 33.6, "unit": "%"}, {"measurement": "growth inhibition", "setting": "[9]; at 1.2 µM", "value": -2, "unit": "%"}, {"measurement": "growth inhibition", "setting": "[9]; at 3.7 µM", "value": 1, "unit": "%"}, {"measurement": "growth inhibition", "setting": "[9]; [15]", "value": 3, "unit": "%"}, {"measurement": "growth inhibition", "setting": "[9]; at 11.0 µM", "value": -2, "unit": "%"}, {"measurement": "growth inhibition", "setting": "[9]; at 33.0 µM", "value": 68, "unit": "%"}, {"measurement": "growth inhibition", "setting": "[9]; [16]", "value": "85% (active)"}, {"measurement": "growth inhibition", "setting": "[9]; at 50.0 µM", "value": 64.5, "unit": "%"}, {"measurement": "growth inhibition", "setting": "[9]; at 100.0 µM", "value": "97% (active)"}, {"measurement": "growth inhibition", "setting": "[10]; at 1.2 µM", "value": 0, "unit": "%"}, {"measurement": "growth inhibition", "setting": "[10]; at 3.7 µM", "value": -1, "unit": "%"}, {"measurement": "growth inhibition", "setting": "[10]; at 11.0 µM", "value": -2, "unit": "%"}, {"measurement": "growth inhibition", "setting": "[10]; at 33.0 µM", "value": 62, "unit": "%"}, {"measurement": "growth inhibition", "setting": "[10]; at 100.0 µM", "value": "97% (active)"}, {"measurement": "growth inhibition", "setting": "[11]; at 1.2 µM", "value": 0, "unit": "%"}, {"measurement": "growth inhibition", "setting": "[11]; at 3.7 µM", "value": -4, "unit": "%"}, {"measurement": "growth inhibition", "setting": "[11]; at 11.0 µM", "value": -3, "unit": "%"}, {"measurement": "growth inhibition", "setting": "[11]; at 33.0 µM", "value": "71% (active)"}, {"measurement": "growth inhibition", "setting": "[11]; at 100.0 µM", "value": "98% (active)"}, {"measurement": "growth inhibition", "setting": "[12]; at 1.2 µM", "value": 0, "unit": "%"}, {"measurement": "growth inhibition", "setting": "[12]; at 3.7 µM", "value": 0, "unit": "%"}, {"measurement": "growth inhibition", "setting": "[12]; at 11.0 µM", "value": -1, "unit": "%"}, {"measurement": "growth inhibition", "setting": "[12]; at 33.0 µM", "value": "82% (active)"}, {"measurement": "growth inhibition", "setting": "[12]; at 100.0 µM", "value": "97% (active)"}, {"measurement": "growth inhibition", "setting": "[13]; [15]", "value": -11, "unit": "%"}, {"measurement": "growth inhibition", "setting": "[13]; [16]", "value": -6, "unit": "%"}, {"measurement": "growth inhibition", "setting": "[13]; at 50.0 µM", "value": "92.5% (active)"}, {"measurement": "growth inhibition", "setting": "[14]; at 1.2 µM", "value": 2, "unit": "%"}, {"measurement": "growth inhibition", "setting": "[14]; at 3.7 µM", "value": 5, "unit": "%"}, {"measurement": "growth inhibition", "setting": "[14]; at 11.0 µM", "value": 2, "unit": "%"}, {"measurement": "growth inhibition", "setting": "[14]; at 33.0 µM", "value": "73% (active)"}, {"measurement": "growth inhibition", "setting": "[14]; at 100.0 µM", "value": "96% (active)"}]}
